According to PubChem BioAssay (Tox21):
Results filed as inconclusive are left out. Activity calls are given as the source filed them. Unless noted, calls come from the whole dose curve; as a rule, active = well fitted curve in the direction sought with a large enough effect in the repeat runs; inconclusive = weak or mixed curves; inactive = no such curve, though single readings can be large; an effect the other way counts as inactive or inconclusive.

Key:
[1] = qHTS assay to identify small molecule antagonists of the peroxisome proliferator-activated receptor delta (PPARd) signaling pathway - cell viability counter screen (AID 743213); note: % is set by controls: 0 for no effect and ±100 for the full control effect; nearly all actives have a fitted effect of over 50% in size
In short: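 Cytotoxicity counter screen: CellTiter-Glo luminescence read 30 min after addition, in the same wells as the reporter assay. There, PPARd UAS-bla HEK293H cells (3000/well) were treated 17 h at 37 C with compound and 300 nM L165041.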

[2] = qHTS assay to identify small molecule agonists of the farnesoid-X-receptor (FXR) signaling pathway - cell viability counter screen (AID 743218); note: % is set by controls: 0 for no effect and ±100 for the full control effect; nearly all actives have a fitted effect of over 45% in size
In short: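 Parallel cytotoxicity test: compound-treated (16 h, 37 C) HEK 293T FXR-bla reporter cells were lysed with CellTiter-Glo and luminescence recorded.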

[3] = qHTS assay to identify small molecule antagonists of the farnesoid-X-receptor (FXR) signaling pathway - cell viability counter screen (AID 743221; active = well fitted cell-killing curve with a large enough effect in the repeat runs, not every such curve was filed as active; note: % is set by controls: 0 for no effect and ±100 for the full control effect; nearly all actives have a fitted effect of over 50% in size)
In short: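 Here viability was scored by luminescence after CellTiter-Glo addition to wells already read for beta-lactamase. Prior treatment: compound plus CDCA (50 uM final), 16 h, 37 C, HEK 293T FXR-bla cells.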

[4] = biological target: Vitamin D3 receptor (Homo sapiens) (UniProt P11473); experiment: qHTS assay to identify small molecule agonists of the vitamin D receptor (VDR) signaling pathway (AID 743222; calls by dose curve; note: % is set by controls: 0 for no effect and ±100 for the full control effect)
In short: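 In VDR-bla cells, compound-induced beta-lactamase expression is quantified by FRET substrate fluorescence. Treatment lasts 16 h at 37C; substrate develops 2 h at room temperature.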

[5] = qHTS assay to identify small molecule agonists of the vitamin D receptor (VDR) signaling pathway - cell viability counter screen (AID 743224); note: series mostly up to about 63 µM; % is set by controls: 0 for no effect and ±100 for the full control effect; nearly all actives have a fitted effect of over 50% in size
In short: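 Plated VDR-bla cells (4 h, 37C) received compound, incubated 16 h, then LiveBLAzer substrate 2 h RT; CellTiter-Glo added afterwards, luminescence read at 30 min.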

[6] = qHTS assay to identify small molecule antagonists of the vitamin D receptor (VDR) signaling pathway - cell viability counter screen (AID 743225); note: % is set by controls: 0 for no effect and ±100 for the full control effect; nearly all actives have a fitted effect of over 50% in size
In short: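 Compounds were pinned onto VDR-bla HEK 293T cells together with 1-alpha,25-dihydroxyvitamin D3 at 3 nM final. After 16 h at 37C and 5% CO2 plus the reporter readout, cell viability was measured by CellTiter-Glo luminescence (30 min, room temperature).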

[7] = qHTS assay to identify small molecule agonists of the NFkB signaling pathway (AID 1159509; active = well fitted curve in the direction sought with a large enough effect in the signal ratio in the repeat runs, not every such curve was filed as active; the % refers to the signal ratio; note: series mostly up to about 61 µM; % is set by controls: 0 for no effect and ±100 for the full control effect)
In short: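 NFkB-bla ME-180 cells with a beta-lactamase reporter under an NF-kB response element were plated overnight, treated with compounds in DMSO for 5 hr at 37 C, then loaded with FRET substrate for 1.5 hr at room temperature.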

[8] = qHTS assay to identify small molecule agonists of the NFkB signaling pathway - cell viability counter screen (AID 1159515; calls by dose curve; note: series mostly up to about 61 µM; % is set by controls: 0 for no effect and ±100 for the full control effect; nearly all actives have a fitted effect of over 55% in size)
In short: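 Using the same wells as the NFkB reporter read, ME-180 NFkB-bla cells given compounds for 5 hr were assessed for viability via CellTiter-Glo, with luminescence taken after a 30 min room-temperature incubation.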

[9] = qHTS assay to identify small molecule agonists of the endoplasmic reticulum stress response signaling pathway (AID 1159516; active = well fitted activation curve with a large enough effect in the signal ratio in the repeat runs, not every such curve was filed as active; the % refers to the signal ratio; note: % is set by controls: 0 for no effect and ±100 for the full control effect)
In short: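 An ESRE-bla HeLa cell assay: compounds were pin-transferred from DMSO onto overnight-plated cells and left 5 hr at 37 C. Substrate was then loaded for 2 hr at room temperature before reading fluorescence at 460 nm and 530 nm.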

[10] = qHTS assay to identify small molecule agonists of the endoplasmic reticulum stress response signaling pathway - cell viability counter screen (AID 1159517; calls by dose curve)
In short: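 Luminescence readout: CellTiter-Glo, 30 min RT, same wells as the ESRE-bla reporter read. HeLa ESRE-bla, 1,500 cells/well, o/n 37 C; cpd 5 hr 37 C/5% CO2.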

[11] = qHTS assay to identify small molecule antagonists of the retinoid-related orphan receptor gamma (ROR-gamma) signaling pathway - cell viability counter screen (AID 1159520)
In short: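 Tet-on ROR gamma CHO cells (1,000/well) were plated 4 hr, given compounds in DMSO for 2 hr at 37 C, then induced with 1 uM final doxycycline for 16 hr. Viability was read as ATP by CellTiter-Glo luminescence after 30 min.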

[12] = biological target: Nuclear receptor ROR-gamma (Homo sapiens) (UniProt P51449); experiment: qHTS assay to identify small molecule antagonists of the retinoid-related orphan receptor gamma (ROR-gamma) signaling pathway (AID 1159521)
In short: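 Test compounds were applied to Tet-on RORγ CHO cells 2 h ahead of doxycycline hyclate (1 uM final). Luciferase reporter activity was quantified by luminescence after 16 h at 37 C and 5% CO2.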

[13] = qHTS assay to identify small molecule agonists of the AP-1 signaling pathway - cell viability counter screen (AID 1159525; calls by dose curve; note: nearly all actives have a fitted effect of over 55% in size)
In short: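 ME-180 AP-1-bla, 2500 cells/well, Opti-MEM + 0.5% dialyzed FBS; overnight 37 °C; cpd 15-pt titration, 5 h 37 °C; CellTiter-Glo 30 min RT; luminescence read; normalised to TOAB and DMSO controls.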

[14] = qHTS assay to identify small molecule agonists of the AP-1 signaling pathway (AID 1159526; calls by dose curve; note: % is set by controls: 0 for no effect and ±100 for the full control effect)
[15] = qHTS assay to identify small molecule agonists of the peroxisome proliferator-activated receptor delta (PPARd) signaling pathway - cell viability counter screen (AID 743211); note: % is set by controls: 0 for no effect and ±100 for the full control effect; nearly all actives have a fitted effect of over 55% in size
In short: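 In the same wells used for beta-lactamase reporter measurement, cytotoxicity is scored by CellTiter-Glo. HEK293H PPARd-bla cells receive compound for 17 h at 37C following a 5 h settling period.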

[16] = biological target: Peroxisome proliferator-activated receptor delta (Homo sapiens) (UniProt Q03181); experiment: qHTS assay to identify small molecule agonists of the peroxisome proliferator-activated receptor delta (PPARd) signaling pathway (AID 743212; calls by dose curve; note: % is set by controls: 0 for no effect and ±100 for the full control effect)
In short: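 GeneBLAzer PPARd UAS-bla HEK293H cells (beta-lactamase reporter under UAS control), plated and rested 5 h at 37 C, then exposed to compounds in DMSO at 37 C; LiveBLAzer B/G FRET substrate added, 2 h room temperature, fluorescence read.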

[17] = biological target: Peroxisome proliferator-activated receptor delta (Homo sapiens) (UniProt Q03181); experiment: qHTS assay to identify small molecule antagonists of the peroxisome proliferator-activated receptor delta (PPARd) signaling pathway (AID 743215; active = well fitted inhibition curve with a large enough effect in the signal ratio in the repeat runs, not every such curve was filed as active; the % refers to the signal ratio)
In short: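 HEK293H UAS-bla, PPARd; agonist L165041 300 nM final with cpd in DMSO; 37 C 17 h; FRET substrate, RT 2 h; fluorescence intensity.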

[18] = biological target: Vitamin D3 receptor (Homo sapiens) (UniProt P11473); experiment: qHTS assay to identify small molecule antagonists of the vitamin D receptor (VDR) signaling pathway (AID 743223; active = well fitted inhibition curve with a large enough effect in the signal ratio in the repeat runs, not every such curve was filed as active; the % refers to the signal ratio; note: % is set by controls: 0 for no effect and ±100 for the full control effect)
In short: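 Inhibition of agonist-driven VDR signalling is scored in VDR-bla cells: 3 nM final 1alpha,25-dihydroxyvitamin D3 plus compound, 16 h at 37C, then beta-lactamase detection by FRET substrate fluorescence after 2 h.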

[19] = biological target: Bile acid receptor (Homo sapiens) (UniProt Q96RI1); experiment: qHTS assay to identify small molecule antagonists of the farnesoid-X-receptor (FXR) signaling pathway (AID 743217; active = well fitted inhibition curve with a large enough effect in the signal ratio in the repeat runs, not every such curve was filed as active; the % refers to the signal ratio; note: % is set by controls: 0 for no effect and ±100 for the full control effect)
In short: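 GeneBLAzer FXR-UAS-bla HEK 293T, CDCA-stimulated (50 uM final). Compound treatment 16 h, 37 °C. Detection: beta-lactamase cleavage of B/G FRET substrate, fluorescence.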

[20] = biological target: Bile acid receptor (Homo sapiens) (UniProt Q96RI1); experiment: qHTS assay to identify small molecule agonists of the farnesoid-X-receptor (FXR) signaling pathway (AID 743220; active = well fitted activation curve with a large enough effect in the signal ratio in the repeat runs, not every such curve was filed as active; the % refers to the signal ratio; note: % is set by controls: 0 for no effect and ±100 for the full control effect)
In short: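 Beta-lactamase reporter under UAS control in GeneBLAzer FXR HEK 293T cells (5000/well) measured with LiveBLAzer FRET substrate after 2 h at room temperature. Compound exposure lasted 16 h at 37C.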

Peroxisome proliferator-activated receptor delta (Homo sapiens), sequence (Q03181 whole entry, looked up): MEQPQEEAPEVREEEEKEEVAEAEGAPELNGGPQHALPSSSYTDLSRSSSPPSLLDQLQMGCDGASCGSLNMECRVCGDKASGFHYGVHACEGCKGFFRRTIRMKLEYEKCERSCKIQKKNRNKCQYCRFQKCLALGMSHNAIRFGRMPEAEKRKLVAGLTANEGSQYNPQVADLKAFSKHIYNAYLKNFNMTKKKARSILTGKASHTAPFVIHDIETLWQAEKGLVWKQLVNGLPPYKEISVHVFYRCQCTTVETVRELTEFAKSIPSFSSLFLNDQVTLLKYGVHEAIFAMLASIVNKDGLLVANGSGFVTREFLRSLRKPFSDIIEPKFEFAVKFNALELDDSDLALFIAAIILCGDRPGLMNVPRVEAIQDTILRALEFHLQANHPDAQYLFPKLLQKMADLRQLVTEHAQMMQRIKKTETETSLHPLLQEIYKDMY
Bile acid receptor (Homo sapiens), sequence (Q96RI1 whole entry, looked up): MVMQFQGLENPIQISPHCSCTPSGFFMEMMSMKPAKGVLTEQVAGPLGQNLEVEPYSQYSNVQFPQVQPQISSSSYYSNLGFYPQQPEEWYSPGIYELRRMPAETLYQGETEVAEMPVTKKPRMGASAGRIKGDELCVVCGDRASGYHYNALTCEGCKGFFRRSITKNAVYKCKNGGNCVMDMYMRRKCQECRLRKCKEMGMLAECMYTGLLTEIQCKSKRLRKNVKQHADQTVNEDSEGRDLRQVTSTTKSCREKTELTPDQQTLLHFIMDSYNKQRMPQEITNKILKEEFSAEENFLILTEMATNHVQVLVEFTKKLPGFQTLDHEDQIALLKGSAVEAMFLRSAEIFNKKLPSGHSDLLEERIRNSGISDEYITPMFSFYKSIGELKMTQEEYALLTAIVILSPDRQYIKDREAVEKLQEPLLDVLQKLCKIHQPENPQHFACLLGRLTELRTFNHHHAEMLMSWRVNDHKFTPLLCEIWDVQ
Vitamin D3 receptor (Homo sapiens), sequence (P11473 whole entry, looked up): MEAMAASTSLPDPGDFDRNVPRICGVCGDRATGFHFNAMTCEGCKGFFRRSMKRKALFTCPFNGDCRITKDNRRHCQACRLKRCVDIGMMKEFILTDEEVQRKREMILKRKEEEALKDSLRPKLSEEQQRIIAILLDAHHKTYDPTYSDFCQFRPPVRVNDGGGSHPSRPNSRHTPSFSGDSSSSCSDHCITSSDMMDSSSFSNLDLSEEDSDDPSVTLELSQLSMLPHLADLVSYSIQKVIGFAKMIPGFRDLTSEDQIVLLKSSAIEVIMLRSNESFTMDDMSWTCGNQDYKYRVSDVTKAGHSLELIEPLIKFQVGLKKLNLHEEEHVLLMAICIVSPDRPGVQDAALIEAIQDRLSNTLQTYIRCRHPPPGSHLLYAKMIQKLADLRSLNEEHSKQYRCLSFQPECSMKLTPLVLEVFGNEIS

C/C=C1\C(=O)C[C@H]2[C@@H]3CCC4=CC(=O)CC[C@]4(C)[C@H]3CC[C@]12C
inactive: Potency [1] | outcome [2] | Potency [3] | outcome [4] | outcome [5] | outcome [6] | outcome [7] | outcome [8] | outcome [9] | outcome [10] | Potency [11] | Potency [12] | outcome [13] | Potency [14]

C=C(C)C(=O)OCCC(C)OC(=O)C(=C)C (stereo unspecified)
inactive: Potency [15] | outcome [16] | Potency [1] | outcome [17] | outcome [2] | Potency [3] | outcome [4] | outcome [18] | outcome [5] | outcome [6] | outcome [7] | outcome [8] | outcome [9] | Potency [11] | Potency [12] | outcome [13] | Potency [14]

CC(=O)c1ccc(C)cc1
inactive: outcome [16] | Potency [1] | outcome [17] | Potency [3] | outcome [4] | outcome [18] | outcome [5] | outcome [6] | outcome [7] | outcome [8] | outcome [9] | Potency [11] | Potency [12] | outcome [13] | Potency [14]

Cc1ccccc1Br
inactive: Potency [15] | outcome [16] | Potency [1] | outcome [19] | outcome [20] | Potency [3] | outcome [4] | outcome [18] | outcome [5] | outcome [6] | outcome [7] | outcome [8] | outcome [9] | Potency [11] | Potency [12] | outcome [13] | Potency [14]

C1C2OC2C2C1C1CC2C2OC12 (stereo unspecified)
inactive: Potency [1] | outcome [2] | Potency [3] | outcome [4] | outcome [5] | outcome [6] | outcome [7] | outcome [8] | outcome [9] | outcome [10] | Potency [11] | Potency [12] | outcome [13] | Potency [14]

CC(C)c1ccc2oc3nc(N)c(C(=O)O)cc3c(=O)c2c1
inactive: Potency [15] | Potency [1] | outcome [2] | Potency [3] | outcome [18] | outcome [5] | outcome [6] | outcome [7] | outcome [8] | outcome [9] | Potency [11] | Potency [12] | outcome [13] | Potency [14]

OCCCCCCO
inactive: outcome [16] | Potency [1] | outcome [17] | outcome [19] | outcome [2] | outcome [20] | Potency [3] | outcome [18] | outcome [5] | outcome [6] | outcome [7] | outcome [8] | outcome [9] | Potency [11] | Potency [12] | outcome [13] | Potency [14]

N#CC1(O)CCCCC1
inactive: Potency [15] | outcome [16] | Potency [1] | outcome [17] | outcome [19] | outcome [2] | outcome [20] | Potency [3] | outcome [4] | outcome [18] | outcome [5] | outcome [6] | outcome [7] | outcome [8] | outcome [9] | Potency [11] | Potency [12] | outcome [13] | Potency [14]

OCC(O)[C@@H](O)[C@H](O)[C@H](O)CO[C@H]1O[C@H](CO)[C@@H](O)[C@H](O)[C@H]1O (stereo partly specified)
inactive: Potency [15] | outcome [16] | Potency [1] | Potency [3] | outcome [5] | outcome [6] | outcome [7] | outcome [8] | outcome [9] | Potency [11] | Potency [12] | outcome [13] | Potency [14]

CC(C)=CCC/C(C)=C/C(=O)O
inactive: Potency [1] | outcome [2] | Potency [3] | outcome [5] | outcome [6] | outcome [7] | outcome [8] | outcome [9] | outcome [10] | Potency [11] | Potency [12] | outcome [13] | Potency [14]

CCN1CCN(c2cc3c(cc2F)c(=O)c(C(=O)O)cn3C2CC2)CC1
inactive: outcome [16] | Potency [1] | Potency [3] | outcome [4] | outcome [18] | outcome [5] | outcome [6] | outcome [7] | outcome [8] | outcome [9] | Potency [11] | Potency [12] | outcome [13] | Potency [14]

C=CCOCC(O)CS(=O)(=O)O (stereo unspecified)
inactive: Potency [15] | outcome [16] | Potency [1] | outcome [17] | outcome [2] | Potency [3] | outcome [4] | outcome [5] | outcome [6] | outcome [7] | outcome [8] | outcome [9] | Potency [11] | Potency [12] | outcome [13] | Potency [14]

COC(=O)C1=C(C)NC(C)=C(C(=O)OCC(C)=O)C1c1ccccc1[N+](=O)[O-] (stereo unspecified)
inactive: Potency [15] | outcome [16] | Potency [1] | outcome [17] | outcome [19] | Potency [3] | outcome [4] | outcome [18] | outcome [5] | outcome [6] | outcome [7] | outcome [8] | outcome [9] | Potency [11] | Potency [12] | outcome [13] | Potency [14]

CCCC(C)C(=O)O (stereo unspecified)
inactive: Potency [15] | outcome [16] | outcome [19] | outcome [2] | outcome [20] | Potency [3] | outcome [4] | outcome [18] | outcome [5] | outcome [6] | outcome [7] | outcome [8] | outcome [9] | Potency [11] | Potency [12] | outcome [13] | Potency [14]

CCCCCCC(=O)OCC
inactive: Potency [15] | outcome [16] | Potency [1] | Potency [3] | outcome [4] | outcome [18] | outcome [5] | outcome [6] | outcome [7] | outcome [8] | outcome [9] | Potency [11] | Potency [12] | outcome [13] | Potency [14]

CCCC(C)CO (stereo unspecified)
inactive: Potency [15] | outcome [16] | Potency [1] | outcome [17] | outcome [19] | outcome [2] | Potency [3] | outcome [5] | outcome [6] | outcome [8] | outcome [9] | outcome [10] | Potency [11] | Potency [12] | outcome [13] | Potency [14]

NCC[C@H](O)C(=O)N[C@@H]1C[C@H](N)[C@@H](O[C@H]2O[C@H](CN)[C@@H](O)[C@H](O)[C@H]2O)[C@H](O)[C@H]1O[C@H]1O[C@H](CO)[C@@H](O)[C@H](N)[C@H]1O
inactive: activity change, negative = cytotoxicity [15] 6.61% [at 0.55 µM] | activation [16] 0% [at 0.55 µM] | viability change, negative = cytotoxic [1] -2.06% [at 0.575 µM] | activity change, negative = cytotoxicity [3] 9.05% [at 0.55 µM] | activity change, negative = cytotoxicity [5] 7.01% [at 0.55 µM] | viability change, negative = cytotoxic [6] 0.0036% [at 0.628 µM] | activation [7] 0.167% [at 0.628 µM] | activity, negative = cytotoxic [8] 8.7% [at 0.628 µM] | activation [9] -0.818% [at 0.628 µM] | activity, negative = cytotoxicity [11] 3.36% [at 0.349 µM] | activity change, negative = inhibition [12] 19% [at 0.35 µM] | viability change, negative = cytotoxic [13] 8.93% [at 0.29 µM] | activation [14] 12.3% [at 0.29 µM]
